The nature of assay [1]: qHTS for compounds that reverse cellular toxicity of Amyloid beta (A-beta) peptide in yeast: LOPAC Validation Assay (AID 720559).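 Further: plate controls were DMSO for no effect and equimolar ferric chloride plus clioquinol rescue for full effect.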 Put shortly: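 OD600 growth readout after 48 hr at 30 C; A-beta-toxic yeast plus pinned compounds in medium. Normalization: DMSO = negative, equimolar FeCl3 + clioquinol = positive.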
In general terms: Quantitative high-throughput screening tests each substance at several concentrations.

Assay [2] is described as follows: qHTS for Activators of Parkin Expression: LOPAC Validation Assay (NLuc Reporter) (AID 720572). In outline: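 NLuc signal, read 10 min after reagent and following a prior FLuc read, is normalized to DMSO (0) and positive controls (100%). Cells: neuronal Parkin-promoter coincidence reporter line; compounds tested 7-point, 24 h, 37 C, 5% CO2.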
A short description of assay [3]: qHTS for Activators of Parkin Expression: LOPAC Validation Assay (FLuc Reporter) (AID 720573). Put shortly:
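FLuc luminescence read-out from a neuronal line expressing a Parkin-promoter-driven coincidence reporter. Cells treated 24 h at 37 C, 5% CO2 with compounds at 7 concentrations; signal increase normalized to DMSO and positive control.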

Assay [4] concerns the target T1, Hexokinase-4 (Homo sapiens) + Glucokinase regulatory protein (Homo sapiens) (UniProt P35557+Q14397). Kind of assay: qHTS assay for inhibitors of recombinant human GCK-GKRP interaction: Diaphorase-coupled assay (AID 743205). Put shortly:
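Resorufin fluorescence (525/590 nm), read each minute over 30 min, reports GCK activity coupled via G6PDH and diaphorase. Reaction: 10 nM GST-GCK, 10 nM FLAG-GKRP, 5 mM glucose, 0.4 mM ATP, 0.15 mM NADP+, 0.1 mM resazurin.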

Assay [5] has as its target T1, Hexokinase-4 (Homo sapiens) + Glucokinase regulatory protein (Homo sapiens). Kind of assay: qHTS assay for inhibitors of recombinant human GCK-GKRP interaction: ADP-Glo assay (AID 743206).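 Further: plate controls were DMSO plus enzyme for no effect and no enzyme for full effect.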 In outline:
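Pin-transferred compounds meet a 15 nM GST-GCK/15 nM FLAG-GKRP/2 uM S6P mix (dispense concentrations). ATP is then added to 0.4 mM final with 5 mM glucose, and the reaction runs 60 min at room temperature. ADP is quantified luminescently.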

Assay [6] has the same target. The assay is described as follows: qHTS assay for inhibitors of recombinant human GCK-GKRP interaction: HTRF assay (AID 743207).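 Further: 0% = DMSO with GCK present and -100% = DMSO wells lacking GCK.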 Put shortly:
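HTRF read-out (ex 320 nm; 615/665 nm emission) after 60 min RT equilibration of 5 nM GST-GCK, 5 nM FLAG-GKRP, 2 uM S6P, compound and anti-FLAG/anti-GST detection antibodies; signal normalized between DMSO wells with and without GCK.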

The nature of assay [7]: qHTS Assay for Identifying Gametocytocidal Compounds (AID 743244).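 Further: on the % scale 0 is the no-effect control and ±100 the full control effect; actives lower the fluorescent signal which means gametocytes are killed.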 As to conditions: P. falciparum 3D7 stage III-V gametocytes, alamarBlue, 72 h; max response: stronger effect = lower value. In outline: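 A resazurin-based viability read-out was applied to mature P. falciparum gametocytes: 72 h compound treatment, then 24 h dye incubation, with falling fluorescence signalling gametocytocidal effect.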

A short description of assay [8]: qHTS profiling of the MIPE4 collection as inhibitors of Plasmodium falciparum (3D7) proliferation (AID 743344; call rule not given here;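 further: scaled between DMSO vehicle wells and 0.29 µM artemisinin as full inhibition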). The note with it: P. falciparum 3D7 in erythrocytes, SYBR Green DNA fluorescence, 72 h; at 28.5 µM (top of the series) unless noted. In outline: (§1)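 Parasite DNA was quantified by SYBR Green I fluorescence (ex 485, em 535 nm) after overnight lysis in saponin/Triton buffer at room temperature. Cultures at 0.3% parasitemia and 2.5% hematocrit were first exposed to compound for 72 h at 37 C; signals were normalised to artemisinin (0.29 uM) and vehicle wells.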

Assay [9] is described as follows: qHTS profiling of the MIPE4 collection as inhibitors of Plasmodium falciparum (DD2) proliferation (AID 743345; call rule not given here). As to conditions: P. falciparum Dd2 in erythrocytes, SYBR Green DNA, 72 h; at 28.5 µM (top of the series) unless noted. In outline:
as §1

The nature of assay [10]: qHTS profiling of the MIPE4 collection as inhibitors of Plasmodium falciparum (DD2) proliferation (Rep 2) (AID 743346; call rule not given here). As to conditions: P. falciparum Dd2 in erythrocytes, SYBR Green DNA, 72 h; at 28.5 µM (top of the series) unless noted. In outline: as §1
Assay [11] can be described thus: qHTS profiling of the MIPE4 collection as inhibitors of Plasmodium falciparum (HB3) proliferation (AID 743347; call rule not given here;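 further: plate controls were DMSO vehicle wells for no effect and artemisinin wells for full effect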). As to conditions: P. falciparum HB3 in erythrocytes, SYBR Green DNA, 72 h; at 28.5 µM (top of the series) unless noted. Put shortly: as §1
The nature of assay [12]: qHTS assay for small molecule agonists of the antioxidant response element (ARE) signaling pathway measured by Nrf2-dependant transcriptional activity (AID 720636; active means well fitted curve in the direction sought with a large enough effect in the repeat runs; an effect the other way counts as inactive or inconclusive;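 further: HepG2 cells with an ARE-driven luciferase reporter; % of control where 0% means no effect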). Put shortly: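 First, ARE-luc HepG2 cells attached for 6 hr at 37 C in 1% dialyzed FBS medium. Next, compound or DMSO was added and incubated 16 hr. Finally, ONE-Glo reagent was added and luminescence measured after 30 min.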

A short description of assay [13]: qHTS assay for small molecule antagonists of the retinoid-related orphan receptor gamma (ROR-gamma) signaling pathway - cell viability counter screen (AID 720652; active means well fitted curve in the direction sought with a large enough effect in the repeat runs; an effect the other way counts as inactive or inconclusive;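 further: CHO reporter cells with doxycycline-induced ROR-gamma expression; compound exposure lasted 16 hr before ATP read; on the % scale 0 is the no-effect control and ±100 the full control effect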). Put shortly: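 Steps: seed CHO cells bearing TET-inducible ROR and ROR response element-luciferase; rest 5 hr at 37 C; add compound, then doxycycline; incubate 16 hr; add CellTiter-Glo and read luminescence as ATP-based viability.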

Assay [14] is described as follows: qHTS assay for small molecule agonists of the antioxidant response element (ARE) signaling pathway measured by Nrf2-dependant transcriptional activity - cell viability counter screen (AID 720653; active means well fitted curve in the direction sought with a large enough effect in the repeat runs; an effect the other way counts as inactive or inconclusive; further: on the % scale 0 is the no-effect control and ±100 the full control effect). The note with it: ARE-bla HepG2 viability, CellTiter-Glo ATP luminescence, 16 h; max response: stronger effect = lower value. In outline: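 ARE-bla HepG2 cells treated with compounds for 16 h at 37C; this counter screen measures viability as intracellular ATP by CellTiter-Glo luminescence after 30 min at room temperature.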

The nature of assay [15]: qHTS assay for cell viability of HEK293 cells (AID 743288). Further: on the % scale 0 is the no-effect control and ±100 the full control effect; nearly all actives have a fitted effect of over 50% in size. As to conditions: ATP luminescence (CellTiter-Glo), 18 h; max response: stronger effect = lower value. Put shortly: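 ATP luminescence (CellTiter-Glo) reports metabolically competent cell number after parental HEK293 cells, 2,000/well, were treated with DMSO-dissolved compounds for 18 h at 37 C; reagent incubation 30 min, room temperature.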

The nature of assay [16]: qHTS assay for cell viability of the p53RE-bla HCT-116 cell line (AID 743292). Further: on the % scale 0 is the no-effect control and ±100 the full control effect; nearly all actives have a fitted effect of over 55% in size. Put shortly:
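Quantitative high-throughput format: compounds in DMSO were pinned onto p53RE-bla HCT-116 cells (4,000/well) and incubated 16 h at 37 C. Total intracellular ATP, read by CellTiter-Glo luminescence, reflects viable cell number.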

The target in assay [17] is Arylsulfatase A (Homo sapiens) (UniProt P15289). The assay is described as follows: qHTS screen for enhancers of Arylsulfatase A (ASA1): LOPAC Validation Assay (AID 720538). Further: 0% is about no effect. The note with it: outcome: dose series up to 57.5 µM. In outline:
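Read-out: fluorescence at Ex=525/Em=598 nm after 1N NaOH final stop. Patient fibroblasts carrying ASA-I179S had 48h compound exposure, then 14h room-temperature pNCS hydrolysis (0.5mM final) in lysis buffer. Signal increase = enhanced activity.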

Several values for one entry are separate records, joined by “and”; a condition that tells them apart may be missing. Equal values may be shown once. Inconclusive results are not listed. Activity calls are given as the source filed them. Unless noted, the call rests on the fitted dose curve; in most records, active means well fitted curve in the direction sought with a large enough effect; inconclusive means small, poorly fitted or top-dose-only effect, or another doubt; inactive means no such curve, though single readings can be large; an effect the other way counts as inactive or inconclusive.

Here are results for seven molecules from PubChem BioAssay (NCATS).

T1 sequence (P35557 whole entry, looked up): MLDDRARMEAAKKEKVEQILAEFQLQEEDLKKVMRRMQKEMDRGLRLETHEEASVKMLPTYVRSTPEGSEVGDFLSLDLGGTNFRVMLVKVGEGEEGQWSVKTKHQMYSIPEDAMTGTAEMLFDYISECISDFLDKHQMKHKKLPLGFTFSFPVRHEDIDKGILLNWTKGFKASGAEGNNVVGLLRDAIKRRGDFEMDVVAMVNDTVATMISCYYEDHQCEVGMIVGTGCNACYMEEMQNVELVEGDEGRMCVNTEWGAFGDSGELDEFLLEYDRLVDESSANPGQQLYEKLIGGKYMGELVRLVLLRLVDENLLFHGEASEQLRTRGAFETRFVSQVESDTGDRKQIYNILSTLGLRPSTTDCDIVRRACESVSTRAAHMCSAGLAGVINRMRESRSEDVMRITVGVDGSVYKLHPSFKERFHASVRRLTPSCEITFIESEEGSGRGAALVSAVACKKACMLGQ
T1 sequence (Q14397 whole entry, looked up): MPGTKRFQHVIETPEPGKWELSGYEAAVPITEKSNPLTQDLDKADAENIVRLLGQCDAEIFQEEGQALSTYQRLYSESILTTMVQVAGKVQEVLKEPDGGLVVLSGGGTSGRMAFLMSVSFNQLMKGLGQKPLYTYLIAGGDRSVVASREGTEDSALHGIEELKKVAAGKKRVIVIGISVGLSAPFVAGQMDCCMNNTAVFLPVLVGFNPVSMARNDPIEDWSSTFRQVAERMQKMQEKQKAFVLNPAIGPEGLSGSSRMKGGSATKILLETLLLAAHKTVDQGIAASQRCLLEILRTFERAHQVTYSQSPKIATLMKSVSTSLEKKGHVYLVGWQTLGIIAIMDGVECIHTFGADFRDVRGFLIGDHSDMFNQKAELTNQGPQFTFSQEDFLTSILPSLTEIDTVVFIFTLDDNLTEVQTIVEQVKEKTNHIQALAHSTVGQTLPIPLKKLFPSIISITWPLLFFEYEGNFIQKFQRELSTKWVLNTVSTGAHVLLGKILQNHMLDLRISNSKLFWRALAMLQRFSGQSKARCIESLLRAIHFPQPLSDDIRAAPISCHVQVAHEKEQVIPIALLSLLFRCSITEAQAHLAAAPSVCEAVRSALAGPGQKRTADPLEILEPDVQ
Arylsulfatase A (Homo sapiens), sequence (P15289 whole entry, looked up): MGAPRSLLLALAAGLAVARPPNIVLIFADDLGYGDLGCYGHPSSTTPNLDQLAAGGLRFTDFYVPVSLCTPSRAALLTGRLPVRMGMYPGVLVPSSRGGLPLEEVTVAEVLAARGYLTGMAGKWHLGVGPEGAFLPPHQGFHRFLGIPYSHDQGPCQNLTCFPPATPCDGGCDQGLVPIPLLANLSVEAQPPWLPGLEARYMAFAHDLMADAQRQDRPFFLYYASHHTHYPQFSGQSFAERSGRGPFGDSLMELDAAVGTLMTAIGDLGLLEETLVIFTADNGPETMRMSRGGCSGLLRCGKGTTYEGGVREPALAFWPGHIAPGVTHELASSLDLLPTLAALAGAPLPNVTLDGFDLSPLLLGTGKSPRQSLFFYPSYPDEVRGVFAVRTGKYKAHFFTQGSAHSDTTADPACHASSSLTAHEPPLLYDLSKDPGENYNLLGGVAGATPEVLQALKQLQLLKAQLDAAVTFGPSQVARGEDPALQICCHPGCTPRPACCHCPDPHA

On to `NC(=O)c1ccc2[nH]ccc2c1`, for which the molecule was called inactive in [1], in assay [2], in assay [3], in assay [4], in assay [5] and in assay [6]. For the same molecule, the max response in assay [7] is 11.4% (inactive). This molecule also came in with a parasite growth, % of DMSO control in assay [8] of 98%. Moreover, in assay [9], the parasite growth remaining, % of DMSO control (lower = more inhibition) amounted to 90.8%. Also, the parasite growth, % of control (lower = inhibition) in assay [10] came out at 122%. Moreover, the growth, % of control in [11] stood at 57.5%.
Consider `C[C@]12C=CC(=O)C=C1CC[C@@H]1[C@@H]2C(=O)C[C@@]2(C)[C@H]1CC[C@]2(O)C(=O)CO`, for which the result in assay [12] was inactive. Also, the Potency result in assay [13] and in [16] was “inactive” each time. Moreover, the max response was 1.48% (inactive) in [14], 18% (inactive) in assay [7] and 0.765% (inactive) in assay [15]. The same molecule yielded a parasite growth, % of DMSO control in assay [8] of 93.3% [at 9.64 µM]. Also, the parasite growth remaining, % of DMSO control (lower = more inhibition) in assay [9] is 95.7% [at 9.64 µM]. Moreover, in assay [10], the parasite growth, % of control (lower = inhibition) was found to be 82.6% [at 9.64 µM]. The molecule further returned a growth, % of control in assay [11] of 104% [at 9.64 µM].
Regarding `CCc1cc(C(N)=S)ccn1`, the call in [12] was inactive. Also, the Potency result in [13] and in assay [16] was “inactive” in each case. Further, the max response in [14] was -5.32% (inactive) and -4.73% (inactive); in assay [7], -11% (inactive); in [15], 6.59% (inactive) and -10.6% (inactive). For the same molecule, the parasite growth, % of DMSO control in assay [8] turned out to be 4.85%. Besides, the parasite growth remaining, % of DMSO control (lower = more inhibition) in assay [9] came out at 10.5%. Also, in assay [10], the parasite growth, % of control (lower = inhibition) is 6.58%. In addition, the growth, % of control in assay [11] stood at 2.68%.
`Cc1ccnc2c1NC(=O)c1cccnc1N2C1CC1`: the call in assay [12] was inactive. For the same molecule, the Potency result in assay [13] and in assay [16] was “inactive” in each case. Further, the max response in assay [14] was -0.463% (inactive); in assay [7], 21.9% (inactive); in assay [15] it was -6.97% (inactive).
For `N[C@@H](Cc1ccc(O)c(O)c1)C(=O)O`, the result in assay [17], in [1], in assay [2], in assay [3], in assay [4] and in assay [5] was inactive. For the same molecule, the outcome in assay [6] was inactive. Moreover, the max response in assay [14] was 13.2% (inactive); in assay [7] it was 20.2% (inactive); in assay [15], 4.23% (inactive). The Potency entry in [16] was “inactive”. The molecule also returned a parasite growth, % of DMSO control in [8] of 85.4%. For the same molecule, the parasite growth remaining, % of DMSO control (lower = more inhibition) in [9] worked out at 114%. Moreover, the parasite growth, % of control (lower = inhibition) in [10] turned out to be 64.9%.
In the case of `O=C(O)c1cc(=O)[nH]c(=O)[nH]1`, the call in assay [12] was inactive. Further, the Potency result in [13] and in assay [16] was “inactive” in each case. The max response in [14] is 16.2% (inactive); in assay [7], -0.993% (inactive); in assay [15] it was -10.9% (inactive). Besides, the parasite growth, % of DMSO control in [8] turned out to be 101%. Moreover, the parasite growth remaining, % of DMSO control (lower = more inhibition) in assay [9] was found to be 144%. In addition, in [10], the parasite growth, % of control (lower = inhibition) came to 89%. Also, the growth, % of control in [11] amounted to 107%.
With `CC(=O)CC(c1ccccc1)c1c(O)c2ccccc2oc1=O` (stereo not given), the outcome in assay [12] was inactive. Besides, the max response in [14] was 12% (inactive); in assay [15], 0.884% (inactive). For the same molecule, in assay [16], the Potency result is “inactive”.
